Source: the supplement of paper PMC10849652
Of roughly 8,800 targets only a part is listed; those with a hit were picked by preference. About 0.5% of all pairs of compound and target were hits. Unmarked numbers belong to inactive results.

Key:
Assay in all cases: log2 fold change, soluble protein after heating vs DMSO (PISA); higher = thermal stabilisation; K562 lysate, 10 uM; active = over 0.2 and 3.5 SD of the protein, either way, in both replicates (recomputed)
[1] = compound: C1=CC=C(C=C1)[C@H](COC2=CC3=C(C=C2)NC(=O)N3)NC(=O)C4=CC=CN(C4=O)CC5=CC(=C(C=C5)F)F
How it was run: (§1)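 A 30 min treatment with 10 μM compound was applied to crude K562 extract at 1 mg/mL protein in PBS pH 7.4 with 1 mM MgCl2. Heating for 3 min spanned 48°C-58°C, after which aliquots were pooled, adjusted to 0.5% NP-40 at 4°C and spun at 21,000xg for 90 min. TMTpro 16plex LC-MS/MS of the supernatant, with channel sums equalised, gave values recorded as log-two fold change in thermal stability against solvent controls, from duplicates.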

[2] = compound: CC1=C(SC2=C1C(=N[C@H](C3=NN=C(N32)C)CC(=O)N)C4=CC=C(C=C4)Cl)C
How it was run: as §1

[3] = compound: CC1=C2C(=CC=C1)N=C(N(C2=O)C3=CC=CC=C3C)CN4C=NC5=C(N=CN=C54)N
How it was run: as §1

[4] = compound: Cc1sc2c(c1C)C(c1ccc(Cl)cc1)=N[C@@H](CC(=O)OC(C)(C)C)c1nnc(C)n1-2
How it was run: as §1

[5] = compound: c1ccc([C@@H]2C[C@H]2NC2CCNCC2)cc1
How it was run: as §1

Chain of UniProt Q07666 (Q07666 whole entry, looked up): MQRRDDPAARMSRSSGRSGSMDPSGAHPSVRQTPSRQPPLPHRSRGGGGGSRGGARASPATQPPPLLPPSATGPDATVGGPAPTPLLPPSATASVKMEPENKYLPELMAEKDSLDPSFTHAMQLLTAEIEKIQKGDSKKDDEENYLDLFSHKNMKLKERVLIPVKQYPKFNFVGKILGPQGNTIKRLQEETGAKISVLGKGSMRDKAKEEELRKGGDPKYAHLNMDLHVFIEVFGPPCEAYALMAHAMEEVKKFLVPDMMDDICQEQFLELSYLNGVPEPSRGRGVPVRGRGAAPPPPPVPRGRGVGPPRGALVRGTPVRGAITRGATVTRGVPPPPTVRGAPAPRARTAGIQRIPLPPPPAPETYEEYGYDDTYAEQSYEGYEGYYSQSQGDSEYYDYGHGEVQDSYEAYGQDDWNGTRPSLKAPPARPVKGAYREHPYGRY
Chain of UniProt Q9BUJ2 (Q9BUJ2 whole entry, looked up): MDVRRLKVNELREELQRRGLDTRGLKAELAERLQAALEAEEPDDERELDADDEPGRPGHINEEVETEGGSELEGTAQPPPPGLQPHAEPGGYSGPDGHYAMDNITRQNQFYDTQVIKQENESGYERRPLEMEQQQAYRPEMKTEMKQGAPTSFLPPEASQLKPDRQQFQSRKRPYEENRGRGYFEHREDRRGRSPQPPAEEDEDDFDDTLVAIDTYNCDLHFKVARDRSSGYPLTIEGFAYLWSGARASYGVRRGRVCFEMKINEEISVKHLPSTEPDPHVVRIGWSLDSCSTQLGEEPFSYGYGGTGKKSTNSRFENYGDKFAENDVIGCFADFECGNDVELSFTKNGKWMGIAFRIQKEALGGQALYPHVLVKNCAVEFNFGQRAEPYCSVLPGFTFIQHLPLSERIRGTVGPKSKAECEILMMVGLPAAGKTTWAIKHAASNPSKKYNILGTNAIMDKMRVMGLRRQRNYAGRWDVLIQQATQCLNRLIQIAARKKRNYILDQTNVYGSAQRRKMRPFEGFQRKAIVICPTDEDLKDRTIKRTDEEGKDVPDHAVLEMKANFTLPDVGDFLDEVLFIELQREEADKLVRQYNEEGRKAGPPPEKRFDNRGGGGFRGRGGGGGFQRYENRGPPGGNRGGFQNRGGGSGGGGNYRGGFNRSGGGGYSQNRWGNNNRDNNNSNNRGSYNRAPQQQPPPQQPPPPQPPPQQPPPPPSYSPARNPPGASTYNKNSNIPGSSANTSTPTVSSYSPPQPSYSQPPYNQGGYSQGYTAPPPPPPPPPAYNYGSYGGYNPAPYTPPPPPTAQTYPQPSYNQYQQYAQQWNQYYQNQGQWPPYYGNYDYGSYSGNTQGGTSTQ
Chain of UniProt Q8IYU2 (Q8IYU2 whole entry, looked up): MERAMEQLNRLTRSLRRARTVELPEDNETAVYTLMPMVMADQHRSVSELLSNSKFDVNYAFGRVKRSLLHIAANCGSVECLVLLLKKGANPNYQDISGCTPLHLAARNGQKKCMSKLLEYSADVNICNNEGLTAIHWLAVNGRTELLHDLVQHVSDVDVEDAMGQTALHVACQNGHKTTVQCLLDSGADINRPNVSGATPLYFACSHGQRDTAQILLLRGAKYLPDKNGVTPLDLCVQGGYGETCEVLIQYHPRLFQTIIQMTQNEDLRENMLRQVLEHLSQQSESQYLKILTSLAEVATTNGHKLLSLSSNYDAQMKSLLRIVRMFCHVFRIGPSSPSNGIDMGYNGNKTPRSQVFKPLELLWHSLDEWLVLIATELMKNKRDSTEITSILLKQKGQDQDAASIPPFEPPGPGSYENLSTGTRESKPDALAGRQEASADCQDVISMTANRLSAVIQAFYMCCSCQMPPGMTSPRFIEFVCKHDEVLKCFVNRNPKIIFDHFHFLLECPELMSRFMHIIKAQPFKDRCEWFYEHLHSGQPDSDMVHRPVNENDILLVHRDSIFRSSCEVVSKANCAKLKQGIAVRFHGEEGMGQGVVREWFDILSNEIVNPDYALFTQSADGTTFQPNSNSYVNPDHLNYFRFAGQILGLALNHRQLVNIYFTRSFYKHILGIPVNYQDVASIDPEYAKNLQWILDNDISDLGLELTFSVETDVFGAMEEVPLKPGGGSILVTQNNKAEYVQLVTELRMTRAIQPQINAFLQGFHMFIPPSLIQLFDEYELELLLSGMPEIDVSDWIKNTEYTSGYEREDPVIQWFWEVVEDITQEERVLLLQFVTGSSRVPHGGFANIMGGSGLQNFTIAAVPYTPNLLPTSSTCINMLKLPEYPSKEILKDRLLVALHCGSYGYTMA
Chain of UniProt Q03013 (Q03013 whole entry, looked up): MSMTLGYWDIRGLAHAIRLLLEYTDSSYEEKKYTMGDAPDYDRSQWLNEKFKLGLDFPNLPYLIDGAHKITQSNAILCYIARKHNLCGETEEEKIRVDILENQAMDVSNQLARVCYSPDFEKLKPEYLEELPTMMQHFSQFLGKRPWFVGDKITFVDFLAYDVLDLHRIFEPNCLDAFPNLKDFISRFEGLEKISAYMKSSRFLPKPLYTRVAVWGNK
Chain of UniProt P13598 (P13598 whole entry, looked up): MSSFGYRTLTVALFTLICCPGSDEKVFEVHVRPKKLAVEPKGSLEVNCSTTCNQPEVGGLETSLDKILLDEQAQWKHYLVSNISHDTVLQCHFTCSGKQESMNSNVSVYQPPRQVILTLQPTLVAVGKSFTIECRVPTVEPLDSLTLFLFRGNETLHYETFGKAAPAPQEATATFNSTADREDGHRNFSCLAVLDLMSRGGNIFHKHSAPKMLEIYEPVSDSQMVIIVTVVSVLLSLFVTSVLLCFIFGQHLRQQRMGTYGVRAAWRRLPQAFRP
Chain of UniProt P12081 (P12081 whole entry, looked up): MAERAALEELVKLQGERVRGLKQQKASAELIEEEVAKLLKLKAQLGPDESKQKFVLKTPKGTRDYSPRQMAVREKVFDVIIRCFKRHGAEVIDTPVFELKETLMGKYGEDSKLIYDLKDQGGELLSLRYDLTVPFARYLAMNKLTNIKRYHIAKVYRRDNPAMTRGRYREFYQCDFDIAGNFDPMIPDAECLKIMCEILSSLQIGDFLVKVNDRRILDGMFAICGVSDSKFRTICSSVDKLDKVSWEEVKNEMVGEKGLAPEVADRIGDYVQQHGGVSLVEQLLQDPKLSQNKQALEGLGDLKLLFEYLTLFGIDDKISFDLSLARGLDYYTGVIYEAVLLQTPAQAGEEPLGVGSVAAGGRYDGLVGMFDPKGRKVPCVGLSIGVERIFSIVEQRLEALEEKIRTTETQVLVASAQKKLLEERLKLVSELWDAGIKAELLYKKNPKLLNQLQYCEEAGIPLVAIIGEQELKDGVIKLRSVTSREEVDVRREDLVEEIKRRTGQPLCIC
Chain of UniProt Q9BX10 (Q9BX10 whole entry, looked up): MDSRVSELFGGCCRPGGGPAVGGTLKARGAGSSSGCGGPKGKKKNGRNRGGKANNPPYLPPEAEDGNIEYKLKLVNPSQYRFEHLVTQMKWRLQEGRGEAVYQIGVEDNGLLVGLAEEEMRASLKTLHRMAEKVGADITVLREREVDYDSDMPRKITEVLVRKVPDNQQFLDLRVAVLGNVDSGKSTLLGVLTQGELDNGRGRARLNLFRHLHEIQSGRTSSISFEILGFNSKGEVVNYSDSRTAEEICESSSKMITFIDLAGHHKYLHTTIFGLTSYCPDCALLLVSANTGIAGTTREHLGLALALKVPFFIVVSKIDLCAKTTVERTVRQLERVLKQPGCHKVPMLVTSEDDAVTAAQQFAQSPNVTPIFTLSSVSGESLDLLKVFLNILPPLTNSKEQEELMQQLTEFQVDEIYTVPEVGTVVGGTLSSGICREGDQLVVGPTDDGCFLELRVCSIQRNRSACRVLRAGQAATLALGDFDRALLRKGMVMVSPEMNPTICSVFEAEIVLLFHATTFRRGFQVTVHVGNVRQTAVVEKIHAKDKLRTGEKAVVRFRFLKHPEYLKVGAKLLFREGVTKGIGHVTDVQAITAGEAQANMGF
Chain of UniProt P40939 (P40939 whole entry, looked up): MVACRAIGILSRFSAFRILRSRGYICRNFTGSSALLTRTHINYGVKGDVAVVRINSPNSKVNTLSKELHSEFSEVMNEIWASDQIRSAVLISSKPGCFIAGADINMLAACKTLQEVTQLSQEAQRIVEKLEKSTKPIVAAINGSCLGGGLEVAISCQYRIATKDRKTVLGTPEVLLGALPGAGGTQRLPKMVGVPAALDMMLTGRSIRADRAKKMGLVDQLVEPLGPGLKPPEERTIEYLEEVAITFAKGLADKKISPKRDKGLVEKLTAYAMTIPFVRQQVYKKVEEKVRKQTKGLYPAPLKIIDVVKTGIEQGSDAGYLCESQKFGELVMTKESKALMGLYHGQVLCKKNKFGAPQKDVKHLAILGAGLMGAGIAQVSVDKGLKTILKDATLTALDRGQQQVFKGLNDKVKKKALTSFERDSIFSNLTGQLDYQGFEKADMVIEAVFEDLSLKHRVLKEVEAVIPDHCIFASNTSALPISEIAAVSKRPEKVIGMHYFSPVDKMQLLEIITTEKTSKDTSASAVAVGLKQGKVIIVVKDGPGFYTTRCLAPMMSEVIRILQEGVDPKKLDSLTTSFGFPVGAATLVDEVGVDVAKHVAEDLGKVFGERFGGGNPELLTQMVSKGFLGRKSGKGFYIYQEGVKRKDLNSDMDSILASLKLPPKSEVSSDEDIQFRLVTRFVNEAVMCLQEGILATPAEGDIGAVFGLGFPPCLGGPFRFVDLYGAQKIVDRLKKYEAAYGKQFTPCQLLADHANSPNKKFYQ
Chain of UniProt P50053 (P50053 whole entry, looked up): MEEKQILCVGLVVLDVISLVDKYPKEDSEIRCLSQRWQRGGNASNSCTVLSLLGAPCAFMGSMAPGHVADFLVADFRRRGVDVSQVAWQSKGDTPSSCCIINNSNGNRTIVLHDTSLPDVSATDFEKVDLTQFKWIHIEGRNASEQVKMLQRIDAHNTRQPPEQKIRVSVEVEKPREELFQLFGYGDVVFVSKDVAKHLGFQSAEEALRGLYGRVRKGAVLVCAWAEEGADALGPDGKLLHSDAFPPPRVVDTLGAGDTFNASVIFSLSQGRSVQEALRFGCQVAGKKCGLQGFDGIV

Target | log2 fold change [1] | log2 fold change [2] | log2 fold change [3] | log2 fold change [4] | log2 fold change [5]
HNRNPUL1 (UniProt Q9BUJ2) | 0.043 | -0.022 | -0.028 | -0.003 | -0.006
GRB10 (UniProt Q13322) | 0.03 | 0.022 | 0.024 | 0.045 | -0.078
HNRNPD isoform 3 (UniProt Q14103) | -0.087 | -0.145 | 0 | -0.096 | -0.003
HMGN4 (UniProt O00479) | -0.137 | -0.395 | -0.186 | 0.297 | 0.513
HARS (UniProt P12081) | 0.025 | 0.006 | 0.001 | 0.008 | 0.002
GTF2I (UniProt P78347) | -0.026 | 0 | 0.009 | 0.015 | 0.061
HK1 isoform 2 (UniProt P19367) | -0.017 | 0.017 | -0.002 | 0.016 | 0.016
GMDS (UniProt O60547) | -0.003 | -0.014 | 0.042 | 0.033 | 0.005
IMMT (UniProt C9J406) | -0.055 | 0.041 | 0.049 | 0.077 | -0.056
HECTD4 (UniProt J3KPF0) | -0.013 | 0.023 | 0.068 | -0.03 | 0.043
KBTBD2 (UniProt Q8IY47) | 0.016 | -0.005 | 0.025 | 0.012 | -0.119
HMBOX1 isoform 5 (UniProt Q6NT76) | 0.016 | -0.008 | 0.055 | 0.027 | -0.114
HNRNPM (UniProt P52272) | -0.099 | 0.034 | 0.041 | -0.025 | 0.014
GSK3A (UniProt P49840) | -0.041 | 0.03 | -0.059 | 0.036 | -0.044
HSPA8 (UniProt E9PK54) | 0.065 | -0.031 | -0.031 | -0.046 | -0.125
HLTF (UniProt Q14527) | -0.053 | -0.006 | -0.065 | 0.028 | 0.011
HACE1 (UniProt Q8IYU2) | -0.03 | 0.08 | 0.07 | -0.115 | -0.377
GSTM4 (UniProt Q03013) | -0.04 | -0.053 | 0.03 | 0.09 | -0.016
HECTD3 (UniProt Q5T447) | -0.06 | 0.038 | 0.046 | 0.034 | 0.06
GON4L (UniProt Q3T8J9) | 0.027 | 0 | 0.008 | 0.003 | 0.466 (active)
HNRNPH2 (UniProt P55795) | 0.036 | -0.007 | 0 | 0.105 | -0.011
HDAC10 (UniProt Q969S8) | -0.076 | 0.115 | 0.21 | 0.197 | -0.055
GTPBP2 (UniProt Q9BX10) | 0.019 | 0.021 | 0.025 | 0.049 | 0.034
HDAC1 (UniProt Q13547) | -0.04 | 0.02 | 0.001 | -0.025 | -0.015
KBTBD4 isoform 2 (UniProt Q9NVX7) | -0.014 | -0.003 | -0.106 | -0.025 | 0.016
GOLGA6B (UniProt A6NDN3) | -0.041 | 0.006 | 0.009 | -0.123 | 0.012
GSE1 (UniProt Q14687) | -0.031 | 0.005 | -0.002 | -0.015 | 0.184

Target | log2 fold change [1] | log2 fold change [2] | log2 fold change [3] | log2 fold change [4] | log2 fold change [5]
ISCA1 isoform 2 (UniProt Q9BUE6) | 0.005 | -0.03 | 0.016 | -0.021 | 0.099
HNRNPUL2 (UniProt Q1KMD3) | 0.011 | 0.016 | 0.015 | 0.007 | 0.032
KHK isoform 2 (UniProt P50053) | -0.01 | 0.034 | -0.003 | -0.137 | 0.142
ISOC2 (UniProt Q96AB3) | -0.014 | 0.035 | 0.085 | 0.03 | -0.031
GUSB (UniProt P08236) | 0.035 | 0.022 | 0.016 | -0.051 | -0.313
HADHA (UniProt P40939) | 0.065 | -0.006 | 0.102 | 0.117 | -0.008
HEATR3 (UniProt Q7Z4Q2) | -0.101 | 0.022 | 0.008 | -0.024 | 0.028
KHDRBS1 (UniProt Q07666) | -0.04 | 0.027 | 0 | 0.058 | 0.045
HAUS8 (UniProt Q9BT25) | 0.016 | -0.029 | 0 | 0.009 | 0
IRF2BP1 (UniProt Q8IU81) | -0.048 | -0.013 | -0.043 | 0.017 | -0.045
ISY1 isoform 1 (UniProt Q9ULR0) | 0.016 | 0 | 0.001 | -0.12 | -0.004
HSPA8 (UniProt P11142) | 0.002 | -0.014 | -0.004 | -0.004 | 0.006
KDM5B isoform 2 (UniProt Q9UGL1) | -0.07 | 0.117 | 0.018 | 0.07 | -0.229
GNL3 (UniProt Q9BVP2) | 0.018 | 0.087 | 0.006 | -0.023 | 0.041
HNRNPAB isoform 3 (UniProt Q99729) | -0.015 | 0.023 | -0.025 | 0.01 | -0.069
IRF2BPL (UniProt Q9H1B7) | 0.055 | -0.057 | 0 | 0.047 | -0.134
INPP4A (UniProt Q96PE3) | -0.079 | 0.112 | 0.027 | 0.036 | 0.017
KEAP1 (UniProt Q14145) | 0.029 | 0.016 | 0.014 | -0.018 | -0.02
GSTM2 (UniProt P28161) | -0.007 | 0.03 | -0.048 | -0.037 | 0.051
ICAM2 (UniProt P13598) | 0.03 | -0.025 | -0.006 | -0.022 | 0.084
IFITM3 (UniProt Q01628) | -0.011 | -0.078 | -0.118 | -0.088 | 0.026
INTS5 (UniProt Q6P9B9) | -0.086 | -0.034 | -0.019 | 0.015 | 0.127
HERC2 (UniProt O95714) | 0.005 | -0.07 | -0.011 | 0.018 | -0.037
HAUS5 (UniProt O94927) | 0.043 | 0.02 | 0.003 | -0.055 | 0.089
GPR108 (UniProt Q9NPR9) | 0.059 | -0.053 | 0.005 | -0.066 | 0.014
GLB1 (UniProt P16278) | 0.02 | 0.033 | 0.046 | 0.016 | -0.019
